The values below come from PMC5540273 (PLoS ONE, 2017).
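Note: KINOMEscan kinase panel screen.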

The test system of the first assay is JAK1(JH1domain-catalytic). The following applies: concentration: 1 μM, replicates: in singlicate; n = 1.
As to `Cl.Cl.c1ccc(-c2cc3ccncc3cc2OC2CCNCC2)cc1` [GSK1122999], the “%Inh” value was found to be 22%.
As to `CCc1nc(-c2cccc(N(C)S(=O)(=O)c3ccccc3)c2)c(-c2ccnc(Nc3ccc(N4CCN(C(C)=O)CC4)nc3)n2)s1` [GSK1645895], the “%Inh” value was 15%.
The same measure, in the same setting: the value for `Clc1ccc(-c2cc(-c3c[nH]nc3-c3ccccn3)ccn2)cc1` [GW681251] was 0%.
For `Clc1cccc(-c2nc(Nc3ccncc3)c3ccccc3n2)c1` [GW873004], the “%Inh” value amounted to 0%.
As to `Cc1ccc(C)c(NC(=O)NCCNc2ccnc(Nc3ccc(F)cc3)n2)c1` [GSK1379878], the “%Inh” value came out at 0%.
Take `O=C(Nc1ccccc1)Nc1ccc(Oc2ccc3nccn3n2)cc1`: the “%Inh” value stood at 28%.
Same read-out and setting: under `FC(F)(F)c1cc(Nc2nccc(-c3c(-c4ccc(Cl)cc4)nn4ncccc34)n2)ccc1Cl` [GW829351] stands 0%; under `COc1ccc(NC(=O)c2ccc(-c3cc(-c4nnc(C)o4)ccc3C)cc2)cc1` [GW595885], 9%; under `NC(=O)c1sc(-n2cnc3ccccc32)cc1OCc1ccccc1F` [GSK1024306], 6%.
On the same count and under the same terms, under `CC(=O)Nc1n[nH]c2ncc(-c3ccccc3)cc12` [SB-548492] stands 0%; under `CCC(CC)(CC)n1cnc2c(N)ncnc21` [SKF-97620], 10%; under `COc1cc2ncnc(Nc3ccc(OCc4ccccc4Br)c(Cl)c3)c2cc1OC.Cl` [GI261590], 17%.
As to `CN1c2ccc(-c3ccc(C(=O)NCCO)cc3)cc2-c2[nH]ncc2S1(=O)=O`, the “%Inh” value amounted to 5%.
Same read-out and setting: under `Cl.c1ccc(Cn2ccc3cc(Nc4ncnc5ccccc45)ccc32)cc1` [GW275568] stands 18%; under `O=c1cc(N2CCOCC2)nc2n(Cc3cccc(Cl)c3)ccn12` [GSK2296823], 0%.
On the same count and under the same terms, under `CSc1ccc(NC2=C(c3ccccc3Cl)C(=O)NC2=O)cc1` [SB-342411] stands 0%.
Same read-out and setting: under `Fc1ccc(Nc2nccc(-c3c(-c4ccc(Cl)cc4)nn4ncccc34)n2)cc1F` [GW829058] stands 0%; under `O=C(Nc1ccccc1F)NC1CCN(c2ccnc(Nc3ccc(F)cc3)n2)C1` (stereo not drawn) [GSK1379722], 12%.
`N#Cc1ccc(Oc2ccc(Nc3ncnc4cc[nH]c34)cc2Cl)cc1`: the “%Inh” value is listed as 12%.
On the same count and under the same terms, under `Oc1ccc2ncnc(Nc3ccc(OCc4ccccc4)cc3)c2c1` [GI262866] stands 12%; under `O=C(Nc1n[nH]c2nc(-c3ccco3)c(Br)cc12)c1ccc(CN2CCCC2)cc1.O=C(O)[C@H](O)[C@@H](O)C(=O)O` [SB-742352], 0%.
In the case of `CNc1nccc(-c2c(-c3ccc(F)cc3)ncn2CCCN2CCOCC2)n1` [SB-222516], the “%Inh” value worked out at 0%.
On the same count and under the same terms, under `O=C(c1ccc(-c2cc(-c3c[nH]nc3-c3ccccn3)ccn2)cc1)N1CCCC1` [GW792479] stands 0%; under `CSc1nn2c(=O)cc(N3CCOCC3)nc2n1Cc1cccc(Cl)c1Cl` [GSK2347225], 24%.
For the compound `Nc1nc(-c2ccc3c(N)n[nH]c3c2)cc(N2CCCCC2)n1` [GSK2228768], the “%Inh” value was 0%.
`Cc1cccc(-c2nc(Nc3ccc4[nH]nnc4c3)c3ccccc3n2)n1` [GW867587]: the “%Inh” value was determined as 0%.
In the case of `COc1ccc(NC(=O)Nc2ccc(C)c(-c3ccc(C(=O)Nc4ccncc4)cc3)c2)cc1` [GSK1398475], the “%Inh” value amounted to 11%.
On the same count and under the same terms, the value for `CC(C)(C)c1ccc(-n2cnc3c(N)ncnc32)cc1` [SKF-97263] was 7%.
The same measure, in the same setting: under `CCCc1ccc(S(=O)(=O)NC2CCN(c3ccnc(Nc4ccc(OC)cc4)n3)C2)cc1` (stereo not drawn) [GSK1379737] stands 34%; under `Clc1cc(Nc2ncnc3cc[nH]c23)ccc1OCc1ccccn1`, 3%; under `CC(C)(C)OC(=O)NC1CCCN(c2cc(-c3ccc4c(N)n[nH]c4c3)nc(N)n2)C1` (stereo not drawn) [GSK2286096], 6%.
Still for that read-out and setting: the value for `C[C@@H]1CCN(C(=O)CO)C[C@@H]1N(C)c1ncnc2[nH]ccc12` was 94%; that for `COC(=O)c1cccc(NC(=O)NCCNc2ccnc(Nc3ccc(F)cc3)n2)c1` [GSK1379883] was 30%.
As for `Nc1nc(-c2ccc3c(N)n[nH]c3c2)cc(N2CCC[C@@H](C(=O)Nc3ccccc3)C2)n1.O=C(O)C(F)(F)F.O=C(O)C(F)(F)F` [GSK2288359], the “%Inh” value was 14%.
Regarding `OCCOCCn1ccc2ncnc(Nc3ccc(Oc4cccc(Cl)c4)c(Cl)c3)c21`, the “%Inh” value stood at 0%.
Take `c1ccc(-c2ccc3c(-c4ccnc(Nc5ccc6c(c5)OCCO6)n4)cnn3n2)cc1` [GW818941]: the “%Inh” value is 14%.

In the next assay the test system is JAK1(JH2domain-pseudokinase). The following applies: concentration: 1 μM, replicates: in singlicate; n = 1.
Take `Cl.Cl.c1ccc(-c2cc3ccncc3cc2OC2CCNCC2)cc1` [GSK1122999]: the “%Inh” value stood at 0%.
On to `CCc1nc(-c2cccc(N(C)S(=O)(=O)c3ccccc3)c2)c(-c2ccnc(Nc3ccc(N4CCN(C(C)=O)CC4)nc3)n2)s1` [GSK1645895], for which the “%Inh” value came out at 21%.
In the case of `Clc1ccc(-c2cc(-c3c[nH]nc3-c3ccccn3)ccn2)cc1` [GW681251], the “%Inh” value stood at 0%.
On the same count and under the same terms, under `Clc1cccc(-c2nc(Nc3ccncc3)c3ccccc3n2)c1` [GW873004] stands 16%.
Consider `Cc1ccc(C)c(NC(=O)NCCNc2ccnc(Nc3ccc(F)cc3)n2)c1` [GSK1379878], for which the “%Inh” value worked out at 0%.
The same measure, in the same setting: the value for `O=C(Nc1ccccc1)Nc1ccc(Oc2ccc3nccn3n2)cc1` was 2%; that for `FC(F)(F)c1cc(Nc2nccc(-c3c(-c4ccc(Cl)cc4)nn4ncccc34)n2)ccc1Cl` [GW829351] was 0%.
The same measure, in the same setting: the value for `COc1ccc(NC(=O)c2ccc(-c3cc(-c4nnc(C)o4)ccc3C)cc2)cc1` [GW595885] was 0%.
As to `NC(=O)c1sc(-n2cnc3ccccc32)cc1OCc1ccccc1F` [GSK1024306], the “%Inh” value is reported as 0%.
Still for that read-out and setting: under `CC(=O)Nc1n[nH]c2ncc(-c3ccccc3)cc12` [SB-548492] stands 87%; under `CCC(CC)(CC)n1cnc2c(N)ncnc21` [SKF-97620], 0%.
For `COc1cc2ncnc(Nc3ccc(OCc4ccccc4Br)c(Cl)c3)c2cc1OC.Cl` [GI261590], the “%Inh” value came out at 0%.
For `CN1c2ccc(-c3ccc(C(=O)NCCO)cc3)cc2-c2[nH]ncc2S1(=O)=O`, the “%Inh” value was found to be 35%.
`Cl.c1ccc(Cn2ccc3cc(Nc4ncnc5ccccc45)ccc32)cc1` [GW275568]: the “%Inh” value stood at 10%.
`O=c1cc(N2CCOCC2)nc2n(Cc3cccc(Cl)c3)ccn12` [GSK2296823]: the “%Inh” value was 0%.
As for `CSc1ccc(NC2=C(c3ccccc3Cl)C(=O)NC2=O)cc1` [SB-342411], the “%Inh” value worked out at 0%.
Take `Fc1ccc(Nc2nccc(-c3c(-c4ccc(Cl)cc4)nn4ncccc34)n2)cc1F` [GW829058]: the “%Inh” value was 12%.
Regarding `O=C(Nc1ccccc1F)NC1CCN(c2ccnc(Nc3ccc(F)cc3)n2)C1` (stereo not drawn) [GSK1379722], the “%Inh” value came out at 0%.
In the case of `N#Cc1ccc(Oc2ccc(Nc3ncnc4cc[nH]c34)cc2Cl)cc1`, the “%Inh” value was 25%.
As to `Oc1ccc2ncnc(Nc3ccc(OCc4ccccc4)cc3)c2c1` [GI262866], the “%Inh” value came to 0%.
In the case of `O=C(Nc1n[nH]c2nc(-c3ccco3)c(Br)cc12)c1ccc(CN2CCCC2)cc1.O=C(O)[C@H](O)[C@@H](O)C(=O)O` [SB-742352], the “%Inh” value is listed as 1%.
Same read-out and setting: under `CNc1nccc(-c2c(-c3ccc(F)cc3)ncn2CCCN2CCOCC2)n1` [SB-222516] stands 0%; under `O=C(c1ccc(-c2cc(-c3c[nH]nc3-c3ccccn3)ccn2)cc1)N1CCCC1` [GW792479], 15%; under `CSc1nn2c(=O)cc(N3CCOCC3)nc2n1Cc1cccc(Cl)c1Cl` [GSK2347225], 0%.
As to `Nc1nc(-c2ccc3c(N)n[nH]c3c2)cc(N2CCCCC2)n1` [GSK2228768], the “%Inh” value is on record as 0%.
For `Cc1cccc(-c2nc(Nc3ccc4[nH]nnc4c3)c3ccccc3n2)n1` [GW867587], the “%Inh” value amounted to 52%.
The same measure, in the same setting: under `COc1ccc(NC(=O)Nc2ccc(C)c(-c3ccc(C(=O)Nc4ccncc4)cc3)c2)cc1` [GSK1398475] stands 0%; under `CC(C)(C)c1ccc(-n2cnc3c(N)ncnc32)cc1` [SKF-97263], 82%; under `CCCc1ccc(S(=O)(=O)NC2CCN(c3ccnc(Nc4ccc(OC)cc4)n3)C2)cc1` (stereo not drawn) [GSK1379737], 0%.
As for `Clc1cc(Nc2ncnc3cc[nH]c23)ccc1OCc1ccccn1`, the “%Inh” value turned out to be 35%.
Regarding `CC(C)(C)OC(=O)NC1CCCN(c2cc(-c3ccc4c(N)n[nH]c4c3)nc(N)n2)C1` (stereo not drawn) [GSK2286096], the “%Inh” value stood at 15%.
With `C[C@@H]1CCN(C(=O)CO)C[C@@H]1N(C)c1ncnc2[nH]ccc12`, the “%Inh” value came to 21%.
Still for that read-out and setting: under `COC(=O)c1cccc(NC(=O)NCCNc2ccnc(Nc3ccc(F)cc3)n2)c1` [GSK1379883] stands 0%; under `Nc1nc(-c2ccc3c(N)n[nH]c3c2)cc(N2CCC[C@@H](C(=O)Nc3ccccc3)C2)n1.O=C(O)C(F)(F)F.O=C(O)C(F)(F)F` [GSK2288359], 23%; under `OCCOCCn1ccc2ncnc(Nc3ccc(Oc4cccc(Cl)c4)c(Cl)c3)c21`, 38%.
For `c1ccc(-c2ccc3c(-c4ccnc(Nc5ccc6c(c5)OCCO6)n4)cnn3n2)cc1` [GW818941], the “%Inh” value worked out at 0%.
